Values without a mark were called inactive. For some of these results: Potency and affinity values are given separately. Calls of active or inactive are those of the source. Unless noted, no rule for the calls is given here.

The values that follow come from PubChem BioAssay.

Assay [1] in a line: antimalarial activity against Dd2 strain (AID 2302;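 active = growth inhibition above 50% at the single 2 µM test dose, taken to imply half-maximal potency below 2 µM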;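 also: 0% = DMSO untreated growth and 100% = chloroquine plus artemisinin killed control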). The conditions noted are these: P. falciparum Dd2 in RBCs, LDH growth readout, 72 h; at 2 µM; hits give high values.
Assay [2] is described as follows: human hepatoma cell viability loss – ATP luminescence, cytotoxicity control for P. falciparum antimalarial project, primary screen (AID 2303;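 active = inhibition above 50%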;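 also: 0% = DMSO wells and 100% = digitonin-killed cells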). The note with it: HepG2 viability, 24-48 h, at 10 µM, hits give high values.
The target in assay [3] is L-lactate dehydrogenase (Plasmodium falciparum (isolate CDC / Honduras)) (UniProt Q27743). The assay is described as follows: PfLDH activity inhibition – cell lysate, 3D7 strain, counter-screen for P. falciparum growth inhibition project (AID 2304).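 Also: 0% = vehicle and 100% = reference inhibitor.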 The note with it: P. falciparum 3D7 crude extract, LDH APAD/NBT absorbance; at 2 µM; hits give high values. (Counterscreens check selectivity or assay interference.)

Assay [4] is described as follows: inhibition of 3D7 malaria parasite growth – strain 3D7 (AID 2306).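 Also: 0% = DMSO wells and 100% = chloroquine plus artemisinin control wells.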 The conditions noted are these: P. falciparum 3D7 erythrocytic growth, LDH absorbance, 72 h; at 2 µM; hits give high values.
Assay [5] addresses Calcium-dependent protein kinase 1 (Plasmodium falciparum (isolate 3D7)) (UniProt P62344). As to the kind of experiment: PfCDPK1 kinase inhibitors, biochemical, TCAMS library (AID 1159585; cut-off not given, nearly all actives have IC50 up to about 0.98 µM;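 also: inhibitors leave more ATP so luminescence rises with inhibition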). The conditions noted are these: recombinant PfCDPK1, Kinase-Glo ATP depletion luminescence. For orientation: Kinase-Glo reads ATP consumption through a luciferase reaction.
Assay [6] concerns the target Plasmodium falciparum protein kinase 6 (PK6, PF3D7_1337100) (UniProt Q8IDW1). As to the kind of experiment: PfPK6 kinase inhibitors, biochemical, TCAMS library (AID 1159586). The note with it: recombinant PfPK6, Kinase-Glo ATP depletion luminescence.
Assay [7] has as its target Protein kinase 7 (PK7), Plasmodium falciparum 3D7 (PF3D7_0213400) (UniProt Q7YTF7). The assay is described as follows: inhibition of Plasmodium PK7 catalytic activity – biochemical, TCAMS antimalarial set, Kinase-Glo luminescence (AID 1159587). The note with it: recombinant PfPK7, Kinase-Glo ATP depletion luminescence.
Assay [8] deals with Calcium-dependent protein kinase 4 (Plasmodium falciparum (isolate 3D7)) (UniProt Q8IBS5). The assay is described as follows: PfCDPK4 kinase inhibitors, biochemical, TCAMS library (AID 1159588; cut-off not given, nearly all actives have IC50 up to about 0.91 µM). The note with it: recombinant PfCDPK4, Kinase-Glo ATP depletion luminescence.
Chain of Calcium-dependent protein kinase 4 (Plasmodium falciparum (isolate 3D7)) (Q8IBS5 whole entry, looked up): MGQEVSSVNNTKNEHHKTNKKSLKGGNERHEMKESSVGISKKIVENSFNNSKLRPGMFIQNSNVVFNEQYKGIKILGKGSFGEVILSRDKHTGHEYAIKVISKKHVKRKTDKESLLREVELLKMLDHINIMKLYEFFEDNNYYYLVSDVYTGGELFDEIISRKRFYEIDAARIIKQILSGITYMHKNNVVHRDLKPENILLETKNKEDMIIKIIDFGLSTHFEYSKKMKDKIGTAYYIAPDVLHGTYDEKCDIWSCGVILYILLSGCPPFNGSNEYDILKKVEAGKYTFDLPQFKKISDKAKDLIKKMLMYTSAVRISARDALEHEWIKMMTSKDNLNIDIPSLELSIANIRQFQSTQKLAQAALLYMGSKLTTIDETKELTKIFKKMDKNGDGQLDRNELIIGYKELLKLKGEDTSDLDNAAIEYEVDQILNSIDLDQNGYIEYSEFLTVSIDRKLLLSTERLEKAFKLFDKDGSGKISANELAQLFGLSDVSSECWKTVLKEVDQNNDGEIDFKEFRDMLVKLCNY

Chain of Plasmodium falciparum protein kinase 6 (PK6, PF3D7_1337100) (Q8IDW1 1-305): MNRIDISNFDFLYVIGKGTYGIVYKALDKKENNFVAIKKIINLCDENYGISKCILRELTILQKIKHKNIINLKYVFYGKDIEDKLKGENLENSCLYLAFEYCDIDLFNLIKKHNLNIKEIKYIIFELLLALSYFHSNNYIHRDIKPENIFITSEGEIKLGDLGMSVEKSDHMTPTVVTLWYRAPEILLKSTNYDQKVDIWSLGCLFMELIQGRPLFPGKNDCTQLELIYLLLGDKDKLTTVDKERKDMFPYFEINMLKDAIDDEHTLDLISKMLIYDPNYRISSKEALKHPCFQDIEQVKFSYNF
Chain of Calcium-dependent protein kinase 1 (Plasmodium falciparum (isolate 3D7)) (P62344 whole entry, looked up): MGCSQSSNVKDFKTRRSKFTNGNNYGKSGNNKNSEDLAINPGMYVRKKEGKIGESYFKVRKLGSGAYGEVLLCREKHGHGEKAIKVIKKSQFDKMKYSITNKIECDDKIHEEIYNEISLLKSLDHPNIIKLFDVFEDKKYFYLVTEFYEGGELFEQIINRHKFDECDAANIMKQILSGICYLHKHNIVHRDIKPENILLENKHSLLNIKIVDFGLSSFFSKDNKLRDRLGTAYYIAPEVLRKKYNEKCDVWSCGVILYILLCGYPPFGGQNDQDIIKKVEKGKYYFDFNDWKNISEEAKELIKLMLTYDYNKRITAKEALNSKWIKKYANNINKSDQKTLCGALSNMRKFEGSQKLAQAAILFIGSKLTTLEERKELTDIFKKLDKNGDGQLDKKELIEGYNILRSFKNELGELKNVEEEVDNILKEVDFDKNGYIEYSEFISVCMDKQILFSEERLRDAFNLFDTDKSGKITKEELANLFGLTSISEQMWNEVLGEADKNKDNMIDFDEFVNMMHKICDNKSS
Chain of L-lactate dehydrogenase (Plasmodium falciparum (isolate CDC / Honduras)) (Q27743 whole entry, looked up): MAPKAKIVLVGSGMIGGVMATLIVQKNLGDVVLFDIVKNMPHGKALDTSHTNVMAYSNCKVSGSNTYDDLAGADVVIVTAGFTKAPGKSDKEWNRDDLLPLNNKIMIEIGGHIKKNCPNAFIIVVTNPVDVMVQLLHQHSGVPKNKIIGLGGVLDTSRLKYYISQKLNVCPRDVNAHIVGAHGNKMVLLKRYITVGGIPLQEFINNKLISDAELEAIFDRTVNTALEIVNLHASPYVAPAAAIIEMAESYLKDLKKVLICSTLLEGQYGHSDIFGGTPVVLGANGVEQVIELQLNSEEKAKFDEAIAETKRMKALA
Chain of Protein kinase 7 (PK7), Plasmodium falciparum 3D7 (PF3D7_0213400) (Q7YTF7 1-343): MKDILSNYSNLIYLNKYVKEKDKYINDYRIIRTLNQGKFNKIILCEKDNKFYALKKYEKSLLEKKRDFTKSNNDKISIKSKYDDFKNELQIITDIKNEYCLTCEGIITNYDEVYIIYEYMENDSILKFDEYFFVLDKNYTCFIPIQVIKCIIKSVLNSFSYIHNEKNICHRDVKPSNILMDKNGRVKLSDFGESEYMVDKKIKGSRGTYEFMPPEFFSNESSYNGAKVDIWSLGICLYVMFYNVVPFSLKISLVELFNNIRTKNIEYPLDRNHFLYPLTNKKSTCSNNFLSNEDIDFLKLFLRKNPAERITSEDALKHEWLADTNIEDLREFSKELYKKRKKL

As for `Cc1ccccc1C1CCN(C2CCC(NC(=O)/C=C/c3ccc(OC(F)(F)F)cc3)CC2)CC1` (stereo not given), the growth inhibition in assay [1] is 67% (active); in assay [4], 100% (active). Moreover, the figures for the inhibition in assay [2] and in assay [3] were 96% (active) and -5%, respectively. In addition, the outcome in assay [5], in assay [6], in assay [7] and in assay [8] was inactive.
For `CN(C)CCCNCc1ccc(-c2ccc(CNCCOc3ccccc3)cc2)cc1`, the growth inhibition is 53% (active) in assay [1] and 100% (active) in assay [4]. Moreover, the inhibition in assay [2] was 27%; in assay [3], 0%. For the same molecule, the outcome in assay [5], in assay [6], in assay [7] and in assay [8] was inactive.
On to `Fc1ccc2[nH]c(-c3ccccc3)nc2c1CN1CCC(N2CCCC2)CC1`, for which the growth inhibition in assay [1] was 30%; in assay [4], 100% (active). Besides, the inhibition is 2% in assay [2] and -2% in assay [3]. The outcome in assay [5], in assay [6], in assay [7] and in assay [8] was inactive.
For `CCc1cc(NC2CCN(C)CC2)nc(Nc2cccc(OC)c2)n1`, the growth inhibition in assay [1] was 37%; in assay [4], 93% (active). In addition, the results for the inhibition in assay [2] and in assay [3] were 22% and -6%, respectively. For the same molecule, the outcome in assay [5], in assay [6], in assay [7] and in assay [8] was inactive.
With `COc1ccc(NC(=O)c2ccc3[nH]c(-c4ccc(Cl)cc4)cc3c2)cc1OCCN(C)C`, the growth inhibition in assay [1] is 78% (active); in assay [4], 100% (active). Besides, the figures for the inhibition in assay [2] and in assay [3] were 32% and 2%, respectively. In addition, the result in assay [5], in assay [6], in assay [7] and in assay [8] was inactive.
For `Nc1ncc(-c2ccccc2)cc1/C=C/c1cccnc1`, the growth inhibition was 9% in assay [1] and 91% (active) in assay [4]. Further, the values for the inhibition in assay [2] and in assay [3] were 33% and -2%, respectively. Further, the result in assay [5], in assay [6], in assay [7] and in assay [8] was inactive.
As for `Cn1nc(-c2ccc(NC(=O)Nc3cc(C(F)(F)F)ccc3F)cc2)c2cnc(NCCc3cnc[nH]3)nc21`, the growth inhibition in assay [1] was 56% (active); in assay [4], 99% (active). Also, the inhibition in assay [2] is 15%; in assay [3], -3%. In addition, the result in assay [5], in assay [6], in assay [7] and in assay [8] was inactive.
`CC(=O)Nc1nc(C(=O)Nc2ccc(-c3ccc(-c4nc5ccccc5[nH]4)cc3)cc2)cs1`: the growth inhibition in assay [1] was 53% (active); in assay [4] it was 100% (active). For the same molecule, the values for the inhibition in assay [2] and in assay [3] were 38% and -5%, respectively. For the same molecule, the outcome in assay [5], in assay [6], in assay [7] and in assay [8] was inactive.
For the molecule `CN1CCN(CC(=O)Nc2ccc(-c3ccc(-c4nc5ccccc5[nH]4)cc3)cc2)CC1`, the values for the growth inhibition in assay [1] and in assay [4] were 80% (active) and 98% (active), respectively. For the same molecule, the inhibition is 18% in assay [2] and -1% in assay [3]. For the same molecule, the outcome in assay [5], in assay [6], in assay [7] and in assay [8] was inactive.
In the case of `Cc1cc(-c2ccc(NC(=O)N3CCc4cc(Br)c(N5CCN(C)CC5)cc43)cc2)ccc1C#N`, the growth inhibition in assay [1] was 56% (active); in assay [4] it was 99% (active). Besides, the inhibition was 100% (active) in assay [2] and 0% in assay [3]. The result in assay [5], in assay [6], in assay [7] and in assay [8] was inactive.
Turning to `CC(=O)c1cc(N2CCOCC2)ccc1N`, the results for the growth inhibition in assay [1] and in assay [4] were 43% and 91% (active), respectively. For the same molecule, the inhibition was 7% in assay [2] and 3% in assay [3]. Besides, the result in assay [5], in assay [6], in assay [7] and in assay [8] was inactive.
In the case of `COc1ccc2c(NN=Cc3ccccc3Cl)ccnc2c1`, the growth inhibition is 46% in assay [1] and 99% (active) in assay [4]. For the same molecule, the results for the inhibition in assay [2] and in assay [3] were 10% and -6%, respectively. For the same molecule, the outcome in assay [5], in assay [6], in assay [7] and in assay [8] was inactive.
For `COC(=O)c1ccc(C(=O)NCCCCN2CCC(c3ccc4c(c3OC)CCCC4)CC2)cc1-c1ccc(C(F)(F)F)cc1`, the results for the growth inhibition in assay [1] and in assay [4] were 19% and 93% (active), respectively. For the same molecule, the results for the inhibition in assay [2] and in assay [3] were 24% and 2%, respectively. Moreover, the outcome in assay [5], in assay [6], in assay [7] and in assay [8] was inactive.
On to `N#CCCN1CCN(Cc2ccc(-c3cccc(-c4nc5ccc(F)cc5[nH]4)c3)cc2)CC1`, for which the growth inhibition was 17% in assay [1] and 91% (active) in assay [4]. Also, the results for the inhibition in assay [2] and in assay [3] were 16% and 0%, respectively. For the same molecule, the result in assay [5], in assay [6], in assay [7] and in assay [8] was inactive.
With `O=C(NCc1ccccc1)C1Cc2c([nH]c3ccc(Br)cc23)C2(CCN(Cc3ccccc3)CC2)N1` (stereo not given), the growth inhibition in assay [1] was 70% (active); in assay [4] it was 98% (active). Also, the inhibition is 15% in assay [2] and 1% in assay [3]. In addition, the result in assay [5], in assay [6], in assay [7] and in assay [8] was inactive.
Take `COc1ccc2nccc([C@@H](O)CN3CCC(NCc4cc5c(F)ccc(F)c5[nH]4)CC3)c2n1`: the growth inhibition in assay [1] is 76% (active); in assay [4] it was 101% (active). Moreover, the inhibition in assay [2] was 22%; in assay [3] it was -6%. Besides, the outcome in assay [5], in assay [6], in assay [7] and in assay [8] was inactive.
With `COc1ccc2nc(C)cc(NN=Cc3cccc(F)c3)c2c1`, the growth inhibition in assay [1] and in assay [4] was 100% (active) throughout. The inhibition was 2% in assay [2] and 1% in assay [3]. Further, the outcome in assay [5], in assay [6], in assay [7] and in assay [8] was inactive.
As for `CN(C)Cc1ccc(CN2CCN(CCOc3ccc(-c4ccc(Cl)cc4)cc3)CC2)o1`, the growth inhibition in assay [1] is 21%; in assay [4], 90% (active). The inhibition in assay [2] is 75% (active); in assay [3], -1%. The result in assay [5], in assay [6], in assay [7] and in assay [8] was inactive.
With `c1cc(-c2ccc(CNCCc3ccncc3)cc2)cc(-c2nc3ccccc3[nH]2)c1`, the growth inhibition in assay [1] is 99% (active); in assay [4], 101% (active). Also, the figures for the inhibition in assay [2] and in assay [3] were 41% and -8%, respectively. Also, the outcome in assay [5], in assay [6], in assay [7] and in assay [8] was inactive.
For the molecule `CCCc1nc2c(N3CC(NC(=O)/C=C/c4ccccc4)C3)cccc2n1C1CC1`, the growth inhibition in assay [1] was 68% (active); in assay [4], 83% (active). For the same molecule, the inhibition in assay [2] was 1%; in assay [3], 0%. Also, the result in assay [5], in assay [6], in assay [7] and in assay [8] was inactive.

The inhibition is the relative decrease from the control value, in per cent.
